The source of these data is PubChem BioAssay (NCI).

The panel holds about 83,000 compounds, 20% with a hit somewhere; the sample as a whole holds those more often.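 Single-concentration screen, 48 h exposure, 96-well plates. Endpoint: percent growth. Below 10 = active.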 Values without a mark were called inactive. The source made the active and inactive calls.

Among the test systems are HCT-15 colon; HT29 colon; SNB-75 CNS; SNB-19 CNS; U251 CNS; PC-3 prostate; SK-MEL-5 melanoma; UACC-62 melanoma; LOX IMVI melanoma; SK-MEL-28 melanoma.
Experiment in all cases: NCI-60 one-dose screen, 48 h (100 = growth as untreated, 0 = no growth, -100 = all killed)
Holding throughout (conditions): 10 µM unless noted

As for `CCOC(=O)[C@@H](C)C[C@H](Cc1ccccc1)NC(=O)c1csc([C@@H](C[C@H](C(C)C)N(C)C(=O)[C@H](CCC(C)C)NC(=O)[C@H]2CCCCN2C)OC(C)=O)n1`, the growth with HCT-15 colon is 15.2%; in the assay on HT29 colon, -14.9% (active); in the assay with SNB-75 CNS, 37.6%; in the assay on SNB-19 CNS it was 39.9%; in the assay on U251 CNS it was 2.75% (active); in the assay with PC-3 prostate, 13.7%. Moreover, the growth is -25.5% (active) in the assay with SK-MEL-5 melanoma, 40.7% in the assay with UACC-62 melanoma, 15.2% in the assay on LOX IMVI melanoma and 64.8% with SK-MEL-28 melanoma.

Turning to `CCOC(=O)N[C@H]1CCc2c(Br)c(OC)c(OC)c(OC)c2-c2ccc(SC)c(=O)cc21`, the growth with HCT-15 colon is 8.88% (active); in the assay on HT29 colon it was 13.1%; in the assay on SNB-75 CNS, 17.2%; in the assay with SNB-19 CNS, 28.7%; in the assay on U251 CNS, 19.7%; with PC-3 prostate, 24.2%. In addition, the growth was -23.4% (active) with SK-MEL-5 melanoma, 38.7% in the assay on UACC-62 melanoma, 9.29% (active) in the assay with LOX IMVI melanoma and 56.8% with SK-MEL-28 melanoma.

As for `COc1cccc2c1c(C(=O)C(=O)Nc1ccn[nH]1)cn2Cc1ccc(F)cc1`, the growth was 106% with HCT-15 colon; 105% with HT29 colon; 90.1% in the assay on SNB-75 CNS; 107% in the assay on SNB-19 CNS; 103% in the assay with U251 CNS; 98.3% in the assay on PC-3 prostate. Also, the growth in the assay on SK-MEL-5 melanoma was 106%; in the assay on UACC-62 melanoma, 92.1%; in the assay on LOX IMVI melanoma, 103%; in the assay on SK-MEL-28 melanoma, 110%.

Regarding `O=C1C(Cl)=C(N2CCOCC2)C(=O)c2ccccc21`, the growth is 71.5% in the assay with HCT-15 colon; 116% in the assay with HT29 colon; 102% in the assay on SNB-75 CNS; 116% in the assay with SNB-19 CNS; 67% with U251 CNS; 71.9% in the assay on PC-3 prostate. Moreover, the growth is 92% in the assay with SK-MEL-5 melanoma, 105% in the assay on UACC-62 melanoma, 76.7% in the assay on LOX IMVI melanoma and 118% in the assay with SK-MEL-28 melanoma.

With `CCC(C)(C)[C@H](NC(=O)[C@H]1CCCCN1C)C(=O)N(C)[C@H](C[C@@H](OC(C)=O)c1nc(C(=O)N[C@@H](Cc2ccccc2)C[C@H](C)C(=O)O)cs1)C(C)C`, the growth in the assay with HCT-15 colon is 6.87% (active); with HT29 colon it was -2.9% (active); with SNB-75 CNS it was 6.25% (active); with SNB-19 CNS, 17.8%; in the assay with U251 CNS, 12.1%; in the assay with PC-3 prostate it was 24.9%. Further, the growth in the assay with SK-MEL-5 melanoma is -18.1% (active); with UACC-62 melanoma, 30.9%; with LOX IMVI melanoma, 16.1%; in the assay on SK-MEL-28 melanoma, 44.6%.

Take `O=C1C2C(C(=O)[N]1[Hg][c]1ccccc1)C1(Cl)C(Cl)=C(Cl)C2(Cl)C1(Cl)Cl` (stereo not drawn): the growth in the assay on HCT-15 colon is -89.1% (active); with HT29 colon it was -45% (active); in the assay with SNB-75 CNS, -64.1% (active); with SNB-19 CNS, 25.9%; in the assay with U251 CNS it was -65.9% (active); in the assay with PC-3 prostate, -57.4% (active). Further, the growth with SK-MEL-5 melanoma is -16.6% (active); in the assay with UACC-62 melanoma, -3.49% (active); in the assay with LOX IMVI melanoma, -82.8% (active); in the assay with SK-MEL-28 melanoma it was -88.9% (active).

For `CC12CCC3C(C=CC4=C(N)C(=O)CCC43C)C1CCC2=O` (stereo not drawn), the growth in the assay with HCT-15 colon is 73%; in the assay with HT29 colon it was 51.2%; in the assay on SNB-75 CNS, 94.2%; in the assay on SNB-19 CNS, 103%; with U251 CNS, 54.2%; with PC-3 prostate, 46.5%. In addition, the growth in the assay on SK-MEL-5 melanoma was 69.7%; in the assay on UACC-62 melanoma it was 81%; with LOX IMVI melanoma, 60.6%; with SK-MEL-28 melanoma, 103%.

For the compound `CCN(CC)CCOC(=O)C(OC(C)C)(c1ccccc1)c1ccccc1`, the growth in the assay on HCT-15 colon is 96.4%; with HT29 colon, 79.7%; with SNB-75 CNS, 88.3%; with SNB-19 CNS it was 96.2%; with U251 CNS, 101%; with PC-3 prostate, 83.7%. Besides, the growth is 97.6% with SK-MEL-5 melanoma, 103% in the assay on UACC-62 melanoma, 96.7% in the assay on LOX IMVI melanoma and 99.6% in the assay on SK-MEL-28 melanoma.

With `O=c1[nH]cc(N(CCCl)CCCl)c(=O)[nH]1`, the growth in the assay with HCT-15 colon is 75.6%; in the assay on HT29 colon it was 63.4%; in the assay with SNB-75 CNS, 62.9%; in the assay on SNB-19 CNS, 65.1%; in the assay on U251 CNS, 64.7%; with PC-3 prostate it was 49.5%. The growth with SK-MEL-5 melanoma is 82%; in the assay with UACC-62 melanoma it was 64%; with LOX IMVI melanoma, 46%.

`CC(=O)O[C@H](C[C@H](C(C)C)N(C)C(=O)[C@@H](NC(=O)[C@H]1CCCCN1C)C(C)C)c1cccc(C(=O)N[C@@H](Cc2ccccc2)C[C@H](C)C(=O)O)n1`: the growth in the assay on HCT-15 colon is 9.65% (active); in the assay on HT29 colon, 2.72% (active); in the assay with SNB-75 CNS it was 27.6%; in the assay with SNB-19 CNS, 22.4%; with U251 CNS, 10.9%; with PC-3 prostate, 26.4%. The growth in the assay on SK-MEL-5 melanoma is -39.2% (active); in the assay on UACC-62 melanoma, 36.3%; with LOX IMVI melanoma, 14.6%; in the assay on SK-MEL-28 melanoma, 65%.

In the case of `O=C1N[C@@H]2[C@@H](O)[C@@H](O)[C@H](O)C[C@H]2c2cc3c(c(O)c21)OCO3`, the growth with HCT-15 colon was 1.81% (active); in the assay on HT29 colon, -14.9% (active); in the assay with SNB-75 CNS, -25.3% (active); in the assay on SNB-19 CNS, -8.68% (active); with U251 CNS it was -10.5% (active); in the assay with PC-3 prostate it was -8.66% (active). Further, the growth was -72.7% (active) in the assay on SK-MEL-5 melanoma, -48.3% (active) in the assay on UACC-62 melanoma and -48.8% (active) with LOX IMVI melanoma.

Regarding `CN1CCC(O)(c2ccc(F)cc2)C(C(=O)c2ccc(F)cc2)C1` (stereo not drawn), the growth in the assay on HCT-15 colon was 107%; in the assay with HT29 colon it was 122%; with SNB-75 CNS it was 113%; in the assay with SNB-19 CNS, 95.1%; in the assay with U251 CNS, 107%; with PC-3 prostate, 98.4%. In addition, the growth was 102% in the assay with SK-MEL-5 melanoma, 100% in the assay with UACC-62 melanoma, 94.3% with LOX IMVI melanoma and 121% in the assay with SK-MEL-28 melanoma.

In the case of `[Cl][Hg][c]1cc[c]([Hg][Cl])o1`, the growth in the assay with HCT-15 colon was -47.3% (active); in the assay with HT29 colon it was 30.9%; in the assay with SNB-75 CNS, 54.4%; with SNB-19 CNS, 15.4%; with U251 CNS it was -40.8% (active); in the assay on PC-3 prostate, 51.3%. Also, the growth in the assay with SK-MEL-5 melanoma is 39.7%; in the assay on UACC-62 melanoma, 47.1%; with LOX IMVI melanoma, -10.3% (active); in the assay with SK-MEL-28 melanoma, 49.1%.
